ERK EGF block – qHTS Assay for Inhibitors of the ERK Signaling Pathway using a Homogeneous Screening Assay; Stimulation with EGF; Potency, µM (titrated, usually from 11.5 µM), inactives show at the highest dose activity change, negative = inhibition, hits mostly inhibitors; AID 1454, 2008; HEK293-V1b, EGF-stimulated phospho-ERK AlphaScreen; 130,000 compounds, 0.41% hits;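 note: potency is the fitted concentration of half-maximal effect; plate controls were stimulated vehicle wells for no effect and unstimulated vehicle basal for full effect; nearly all actives have a fitted effect of over 55% in size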
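EGF-stimulated (25 nM, 5 min) phospho-ERK in HEK293 cells stably expressing V1b, cells pretreated 30 min with compound at 37C. Homogeneous AlphaScreen read on lysates.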
pERK EGF inh – Confirmation Concentration-Response Assay for Inhibitors of the ERK Signaling Pathway using a Homogeneous Screening Assay; Stimulation with EGF | shares compounds with ERK EGF block | HEK293 EGF-stimulated ERK phosphorylation, AlphaScreen | Potency, µM (titrated, usually from 57.5 µM), for inactives: top-dose activity change, negative = inhibition, actives largely listed as inhibitors | 60 compounds, 60% hits
c-Raf inh – Assay for Inhibitors of the ERK Signaling Pathway using a Homogeneous Screening Assay: c-Raf Inhibition | activity change, negative = inhibition, % at 76.9 µM | shares compounds with ERK EGF block | c-Raf kinase inhibition, homogeneous biochemical assay | 70 tested, under 10 active
MEK1 kinase inh – Assay for Inhibitors of the ERK Signaling Pathway using a Homogeneous Screening Assay: MEK Inhibition; shares compounds with ERK EGF block; homogeneous MEK kinase activity assay, ERK pathway; Potency, µM (highest dose often 76.9 µM), for the others: top-dose activity change, negative = inhibition, actives largely listed as inhibitors; 70 tested, under 10 active
Target sequence (Q02750 whole entry, looked up): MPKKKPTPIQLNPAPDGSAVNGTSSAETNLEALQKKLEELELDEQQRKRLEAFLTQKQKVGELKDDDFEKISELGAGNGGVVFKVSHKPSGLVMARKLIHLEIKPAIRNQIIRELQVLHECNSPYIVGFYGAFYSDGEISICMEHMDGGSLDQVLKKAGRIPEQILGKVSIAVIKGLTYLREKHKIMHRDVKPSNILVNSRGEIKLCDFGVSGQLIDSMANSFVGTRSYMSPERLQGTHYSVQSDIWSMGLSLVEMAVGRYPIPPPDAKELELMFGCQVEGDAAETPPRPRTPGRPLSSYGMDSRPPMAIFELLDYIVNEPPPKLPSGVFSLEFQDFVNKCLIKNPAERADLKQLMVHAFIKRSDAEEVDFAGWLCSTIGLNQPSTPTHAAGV
Starred values were filed as active, the others as inactive; u = inconclusive; x = no result given; [ ] = another dose, or the depositor's remark. Shown is part of a subset that was picked to be rich in hits. Calls come from the whole dose curve; as a rule, active = well fitted curve in the direction sought with a large enough effect; inconclusive = small, poorly fitted or top-dose-only effect, or another doubt; inactive = no such curve, though single readings can be large; an effect the other way counts as inactive or inconclusive.

SMILES	ERK EGF block	others
COc1ccc2cnoc(=O)c2c1OC	-10%
Nc1nc(-c2ccccc2)c(-c2ccc([N+](=O)[O-])cc2)s1	25µM*
Nc1ncnc2c1ncn2[C@@H]1O[C@H](C(=O)NC2CC2)[C@H](O)[C@H]1O	-5%
Cc1ccc(NC(=S)NC(=O)c2ccc(F)cc2)cc1S(=O)(=O)Nc1cccc(Cl)c1	-5%
O=C(O)c1ccc(Sc2nnc3ccccn23)c([N+](=O)[O-])c1	5%[57.5 µM]
O=c1cc(CN2CCN(c3cccc(Cl)c3)CC2)c2cc(O)c(-c3ccccc3)cc2o1	-7%[57.5 µM]
CC(C)c1ccccc1-n1c(SCC(=O)N2CCc3ccccc3C2)nc2ccccc2c1=O	39%
COc1cccc(/C=N/Nc2cc(-n3nc(C)cc3-c3ccccc3)ncn2)c1O	8.9µM*	pERK EGF inh=11µM*;c-Raf inh=u;MEK1 kinase inh=-7%
CCc1c(C)sc(NC(=S)Nc2cccnc2)c1C(=O)OC	34%
CCOc1ccc(CNC(=O)CCCc2cn(C)c3ccccc23)cc1OC	1%
CC(/C=C/c1ccccc1)=N/NC(=O)C(O)c1ccccc1 (centres undefined)	6%
c1cncc(-c2ccc3ncnc(N4CCNCC4)c3c2)c1	25%
N#Cc1ccc(CS(=O)(=O)c2nc3ccccc3s2)cc1	-7%
O=C1c2cccc3cccc(c23)C(=O)N1CCN1CCN(CC(O)COCc2ccc(Cl)cc2)CC1 (centres undefined)	32µM*
O=c1cc(-c2ccc(O)cc2)oc2cccc(O)c12	-4%	pERK EGF inh=-12%;c-Raf inh=u;MEK1 kinase inh=-6%
O=C(Nc1nc(-c2ccccc2)cs1)c1ccc(N2CCOCC2)c([N+](=O)[O-])c1	4µM*	pERK EGF inh=10µM*;c-Raf inh=u;MEK1 kinase inh=3%
COc1ccc(C(=O)/C=C/c2ccccc2)c(O)c1	-8%[57.5 µM]
COc1ccc(N=C2C(=Nc3ccc(OC)cc3)N(c3ccc(N(C)C)cc3)C(=S)N2c2ccc(OC)cc2)cc1	x	pERK EGF inh=-9%;c-Raf inh=-10;MEK1 kinase inh=-9%
COC(=O)c1c(NC(=O)c2ccccc2)sc2c1CC(C)(C)NC2(C)C	3%[57.5 µM]
Cc1cc(O)c2c(c1O)C(=O)C(O)=C(O)C2=O	-3%
COc1ccc(-n2c(C)cc(/C=C3/SC(=S)N(C)C3=O)c2C)cc1	-6%
Cc1sc2ncnc(NC(C)C(=O)O)c2c1C (centres undefined)	-6%
CN1/C(=C/C=C(C#N)C#N)C(C)(C)c2ccccc21	-3%
COc1ccccc1-c1cc(=O)c2cccc(OC)c2o1	24%
Cc1cccc(NC2=C/C(=N/S(=O)(=O)c3cccs3)c3ccccc3C2=O)c1	8%
SMILES	ERK EGF block	others
Nc1ccccc1SCc1ccccc1	7%
COc1cccc([C@@H]2Oc3ccc(OC)cc3C[C@H]2O)c1	-8%
CC(=O)[C@@H]1[C@H]2[C@H](C(=O)[C@H]3OC[C@@H]2O3)[C@H]2C=Cc3ccccc3N21	-1%
CC(C)=CCn1cnc2c1C(NOCc1ccccc1)=NCN2	2%
CCCCCCCCCCCCCCCCCCOC[C@@H](O)COP(=O)([O-])OCC[N+](C)(C)C	-8%
CC(C)(C)NC(=O)CN1C(=O)/C(=C/c2ccccc2)SC1=S	8%
COc1cc2ncnc(Nc3cccc(Cl)c3)c2cc1OC	0.25µM*	pERK EGF inh=0.2µM*;c-Raf inh=u;MEK1 kinase inh=-15%
CS(=O)(=O)CCNCc1nc(-c2ccc3ncnc(Nc4ccc(OCc5cccc(F)c5)c(Cl)c4)c3c2)cs1	1µM*	pERK EGF inh=0.71µM*;c-Raf inh=-10;MEK1 kinase inh=-13%
COc1cccc(CNC(=S)Nc2cc(C)cc(C)c2)c1	-3%
O=[N+]([O-])c1ccccc1N/N=C/c1ccc2c(c1)OCO2	u	pERK EGF inh=u;c-Raf inh=-10;MEK1 kinase inh=-1%
Cc1ccccc1Nc1oc(-c2ccccc2)nc1-c1ccccc1	1%
CN1/C(=C\C=O)C(C)(C)c2ccccc21	3%
CC(C)Cn1nnnc1S(=O)(=O)CCc1ccccc1	-2%
c1ccc(-c2nc(-c3ccccc3)c(NC3CCCCC3)o2)cc1	3%
CCCn1c(-c2ccc(F)cc2)nc2c(NCC3CCN(C)CC3)nc(C)nc21	-4%
COc1cc([C@H]2c3cc4c(cc3[C@@H](O[C@H]3O[C@H]5CO[C@@H](C)O[C@H]5[C@@H](O)[C@@H]3O)[C@@H]3COC(=O)[C@H]23)OCO4)cc(OC)c1O	-5%[25.7 µM]
COc1cccc([C@@H]2Oc3ccc(OC)cc3C[C@H]2OC(=O)N[C@H](C)C2CCCCC2)c1	-14%
Cc1ccc(Nc2ncnc3sc(C)c(C)c23)cc1	8.9µM*	pERK EGF inh=11µM*;c-Raf inh=u;MEK1 kinase inh=-18%
CCN1C(=O)CS/C1=N\S(=O)(=O)c1ccc(Cl)cc1	13%
COc1ccc(C(=O)N2CCC3(CCCN(c4ccc(-c5ccccc5)cc4)C3)CC2)cc1	-3%
COc1ccc(N=C2C(=Nc3ccc(OC)cc3)N(c3ccc(OC)cc3)C(=S)N2C(=O)c2ccc(OC)cc2)cc1	u	pERK EGF inh=5.6µM*;c-Raf inh=-7;MEK1 kinase inh=-18%
Cc1cccc(NC(=O)CSc2nnc(-c3n[nH]c4ccccc34)o2)c1	3%
CCOC(=O)c1[nH]cnc1N=Nc1c(O)ccc2ccccc12	-16%
C[C@@H](NC(=O)c1nc[nH]c1C(=O)N[C@@H](Cc1ccccc1)C(=O)OCc1ccccc1)c1ccccc1	10%[57.5 µM]
CCCn1c(=O)c2[nH]c(-c3ccccc3)nc2n(CCC)c1=O	-13%
SMILES	ERK EGF block	others
COc1ccc(N=C2C(=Nc3ccc(OC)cc3)N(c3ccc(OC)cc3)C(=S)N2c2ccccc2)cc1	x	pERK EGF inh=8.9µM*;c-Raf inh=-6;MEK1 kinase inh=-10%
CCCN1C(=O)/C(=C\C=C2/C=CN(CC)c3ccccc32)SC1=S	13%
Fc1cccc(Nc2ncnc3sc4c(c23)CCC4)c1	3.2µM*	pERK EGF inh=10µM*;c-Raf inh=u;MEK1 kinase inh=8%
COc1ccc(-c2[nH]ncc2CN2CCC(OCc3ccccn3)CC2)c(F)c1	-2%[57.5 µM]
CC(/C=C/c1ccccc1)=N\Nc1ccccc1[N+](=O)[O-]	7.9µM*	pERK EGF inh=8.9µM*;c-Raf inh=-3;MEK1 kinase inh=-6%
O=C(NN1CCN(Cc2ccccc2Cl)CC1)c1ccc(Cl)cc1	7%
COc1ccc(N=C2C(=Nc3ccc(OC)cc3)N(c3ccc(OC)cc3)C(=S)N2C)cc1	x	pERK EGF inh=7.9µM*;c-Raf inh=6;MEK1 kinase inh=-13%
CCN(CC)C(=O)c1cccc2c1C(=O)c1ccccc1-2	1%
CCN(CC)c1ccc(/C=N/N2CCN(Cc3ccccc3Cl)CC2)c(O)c1	16µM*
CC1=NN(c2ccccc2)C(=O)C1=C(C)C	-4%
